The text below walks through data of PubChem BioAssay AID1851 (National Center for Advancing Translational Sciences (NCATS), 2009).

Values joined by “and” are separate entries in the source; they are usually repeats but may differ in a detail not shown here. Equal entries are not always repeated. The whole screen tested about 16,000 compounds, of which about 2,600 (16%) were called active. About 20% were inconclusive and are not listed. The call rests on the fitted dose curve; in most records, active means well fitted curve in the direction sought with a large enough effect; inconclusive means small, poorly fitted or top-dose-only effect, or effect the other way; inactive means no such curve, though single readings can be large or run the other way. A selection follows. The source holds several records for some structures; these can differ, active in one and inactive in another.
On the % scale 0 is the no-effect control and ±100 the full control effect.

Sequence of Cytochrome P450 2D6 (Homo sapiens) (P10635 whole entry, looked up): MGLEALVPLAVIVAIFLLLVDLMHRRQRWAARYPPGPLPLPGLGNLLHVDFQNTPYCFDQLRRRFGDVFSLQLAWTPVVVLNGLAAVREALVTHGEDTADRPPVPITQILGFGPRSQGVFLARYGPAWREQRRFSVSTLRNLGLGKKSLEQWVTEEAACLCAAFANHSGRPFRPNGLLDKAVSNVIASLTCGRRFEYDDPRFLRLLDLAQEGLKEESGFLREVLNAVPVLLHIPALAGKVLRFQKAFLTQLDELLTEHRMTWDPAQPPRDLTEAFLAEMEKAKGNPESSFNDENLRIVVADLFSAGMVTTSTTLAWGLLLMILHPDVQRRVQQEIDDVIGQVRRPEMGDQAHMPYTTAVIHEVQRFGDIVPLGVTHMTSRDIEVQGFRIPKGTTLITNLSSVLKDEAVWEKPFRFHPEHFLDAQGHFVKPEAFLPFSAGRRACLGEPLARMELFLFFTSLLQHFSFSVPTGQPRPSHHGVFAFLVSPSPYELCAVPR

This assay has as its target Cytochrome P450 2D6 (Homo sapiens) (UniProt P10635). Description: Cytochrome panel assay with activity outcomes. As to conditions: recombinant CYP, pro-luciferin dealkylation, luminescence, p450-cyp2d6; series mostly up to 57.1 µM.
The AC50 is the concentration at which the activity in the assay is half-maximal. `Cc1c(Cl)cnc(NC(=O)COC(=O)CCS(=O)(=O)c2ccccc2)c1Cl`: the AC50 result was “inactive”.

As to `CC(C)(C)[C@@]1(O)CCN2C[C@@H]3c4ccccc4CCc4cccc(c43)[C@@H]2C1`, the AC50 was 79.4 nM (active) and 501 nM (active).

With `C[C@@]12CC3CC(N)(C1)C[C@@](C)(C3)C2`, the AC50 entry is “inactive”.

With `CCCCOc1cc(C[C@@H]2CNC(=O)N2)ccc1OC`, the AC50 entry was “inactive”.

For `Cc1nc2cnc(Oc3cccc(Cl)c3)nc2n(C2CC2)c1=O`, the AC50 result was “inactive”.

In the case of `CCn1ncc(C(=O)Nc2cc(C)on2)c1C`, the AC50 result was “inactive”.

As to `CCC(CC)C(=O)Nc1c2c(nn1-c1ccc(OC)cc1)CS(=O)(=O)C2`, the AC50 entry was “inactive”.

With `COC(=O)C1(C)C=C2C(=C(c3ccccc3)C(=O)C2C)CN1` (configuration not stated), the AC50 entry is “inactive”.

In the case of `CS(=O)(=O)Nc1cccc(-c2cncnc2-n2ccnc2)c1`, the AC50 result is “inactive”.

Regarding `CCN1CCN(CCCNC(=O)C(NC(=O)C2CCC(C)CC2)C(C)C)CC1` (configuration not stated), the AC50 entry is “inactive”.

Take `CCCCC(=O)NNC(=S)NC(=O)c1cccc([N+](=O)[O-])c1`: the AC50 entry was “inactive”.

Take `CC(C)(C)c1nnc(NC(=O)NS(=O)(=O)c2ccccc2)s1`: the AC50 entry is “inactive”.

For the compound `O=C(O)CP(=O)(O)O`, the AC50 entry is “inactive”.

For `Cn1c2ccccc2c2cc(C(=O)N3CCOCC3)sc21`, the AC50 entry is “inactive”.

`CC(C)(C)OC(=O)N1CCCC1C(=O)NCCc1ccccc1` (configuration not stated): the AC50 entry is “inactive”.

For the compound `Nc1nc2ncc(CNc3ccc(C(=O)N[C@@H](CCC(=O)O)C(=O)O)cc3)nc2c(=O)[nH]1`, the AC50 result was “inactive”.

Take `COc1ccccc1C(OC(=O)c1cccs1)C(=O)NCC1CCCO1` (configuration not stated): the AC50 result was “inactive”.

With `O=[N+]([O-])c1ccc(-c2cnc(SCc3ccccc3Cl)[nH]2)cc1`, the AC50 was 12.6 µM (active).

Take `CC(C)C[C@H]1C(=O)N2CCC[C@@H]2[C@]2(O)O[C@](NC(=O)[C@H]3C=C4c5cccc6[nH]c(Br)c(c56)C[C@H]4N(C)C3)(C(C)C)C(=O)N12`: the AC50 result was “inactive”.

On to `COc1cccc(C(=O)Nc2ccc(-c3nnc(-c4ccco4)o3)cc2)c1`, for which the AC50 result was “inactive”.

In the case of `Nc1ncnc2nc(N3CCN(CCO)CC3)[nH]c12`, the activity, negative = inhibition is 6.88% [at 11.4 µM] (inactive).

For `O=C(Nc1cccc(-c2nc3ccccc3s2)c1)c1ccc2c(c1)OCO2`, the AC50 was 0.1 µM (active).

`NS(=O)(=O)c1nc(S(=O)(=O)O)c2[nH]cnc2n1`: the activity, negative = inhibition was 10.8% [at 11.4 µM] (inactive).

For the compound `C[C@@]12CCC(=O)C=C1CC[C@H]1[C@@H]2[C@@H](O)C[C@]2(C)[C@@H]1CC[C@@]2(O)C(=O)CO`, the activity, negative = inhibition is 17% [at 11.4 µM] (inactive).

For the compound `O=c1c(CCc2ccccc2)nc2cnc(Oc3cccc(Cl)c3)nc2n1C[C@H]1CCCO1`, the AC50 entry was “inactive”.

Regarding `Cc1ccc(C(=O)N/N=C/c2nc3ccccc3n2C)cc1`, the AC50 result was “inactive”.

Turning to `Clc1ccccc1-c1cc(NCc2cccnc2)ncn1`, the AC50 result is “inactive”.

For the compound `CC1(C)CC(NCc2ccc3c(c2)OCO3)CCO1` (configuration not stated), the AC50 is 0.631 µM (active).

`CSc1nc2n(n1)C(c1cc(Br)ccc1F)C(C(=O)N(C)C)=C(C)N2` (configuration not stated): the AC50 entry was “inactive”.

For `CN(CCCNC(=O)c1ccc(/C=N/O)nc1)CCCN(C)Cc1ccccc1`, the AC50 was 2.82 µM (active).

`O=P(Cc1cc[n+]([O-])cc1)(c1ccccc1)c1ccccc1`: the AC50 entry is “inactive”.

As to `O=C(Nc1ccc([N+](=O)[O-])cc1Cl)c1cc(Cl)ccc1O`, the concentration at half-maximal activity (AC50) was 31.6 µM (active) and inactive.

As for `Cc1cc(N)c2ccccc2[n+]1CCCCCCCCCC[n+]1c(C)cc(N)c2ccccc21`, the AC50 is 10 µM (active) and 15.8 µM (active).

Regarding `FC(F)(F)c1nc2ccccc2nc1N/N=C/c1ccc(Cl)cc1`, the AC50 was 0.631 µM (active).

As for `C/C(Cl)=C\Cn1c(N2CCCC2)nc2c1c(=O)[nH]c(=O)n2C`, the AC50 result was “inactive”.

As to `CNCC[C@H](Oc1ccccc1OC)c1ccccc1`, the AC50 is 1.26 µM (active) and inactive.

Regarding `CC(C)CN1CC[C@@]2(CCCN(C(=O)c3cc(C(F)(F)F)cc(C(F)(F)F)c3)C2)C1`, the AC50 result is “inactive”.

On to `CC[C@@]12CCCN3CCc4c(n(c5ccccc45)[C@](O)(C(=O)OC)C1)[C@H]32`, for which the AC50 result was “inactive and 251 nM (active)”.

Turning to `COn1c(SCc2cccc(Cl)c2)nc2ccccc2c1=O`, the AC50 is 0.891 µM (active).

For the compound `COc1cccc(/C=N/n2c(=S)n(C)c3cc(C)c(C)cc32)c1OC`, the AC50 entry is “inactive”.

On to `CCOC(=O)c1cnn(-c2ccccc2)c1-n1cccc1C(=O)C(=O)Nc1ccccc1C(F)(F)F`, for which the AC50 entry is “inactive”.

On to `COc1cccc(NC(=O)COC(=O)c2c3c(nc4ccccc24)CCC(C)C3)c1` (configuration not stated), for which the AC50 was 7.94 µM (active).

With `COCCNC(=O)CSc1nc2ccc(N3CCOCC3)cc2c(=O)n1Cc1ccc(OC)cc1`, the AC50 result was “inactive”.

Consider `Cn1cc(-c2nc3cnc(Oc4ccccc4)nc3n(C)c2=O)c2ccccc21`, for which the AC50 entry was “inactive”.

On to `CCOc1ccc(-n2ccnc2SCC(=O)Nc2nnc(C)s2)cc1`, for which the AC50 entry was “inactive”.

With `Cc1cc2nc3[nH]c4c(Cl)cc(Cl)cc4c3nc2cc1C`, the activity, negative = inhibition was 4.24% [at 11.4 µM] (inactive).

As to `CC1(C)CC(=O)C(CCC(=O)c2ccccc2)C(C)(C)N1` (configuration not stated), the AC50 is 0.891 µM (active).

As to `COc1ccccc1-c1c(C)oc2c(CN3CCN(CCO)CC3)c(O)ccc2c1=O`, the AC50 result was “inactive”.

For the compound `Cc1ccc(S(=O)(=O)NC(=O)CSc2nc3ccccc3s2)cc1`, the AC50 result is “inactive”.

Take `O=S(=O)(/N=C(\Sc1ccccc1)c1ccccc1)c1ccc(Cl)cc1`: the AC50 entry was “inactive”.

For the compound `CC(=O)c1cc2ccccc2oc1=O`, the AC50 result was “inactive”.

As for `O=[N+]([O-])c1cc(C(F)(F)F)ccc1NCCCCNS(=O)(=O)c1ccc2ccccc2c1`, the AC50 entry is “inactive”.

With `CC(C)CN1CCCC2(CCN(C(=O)c3cnccn3)CC2)C1`, the AC50 entry was “inactive”.

On to `CO[C@H]1C=CO[C@]2(C)Oc3c(C)c(O)c4c(O)c(c5c(c4c3C2=O)NC2(CCN(CC(C)C)CC2)N=5)=NC(=O)C(C)=CC=C[C@@H](C)[C@@H](O)[C@@H](C)[C@@H](O)[C@@H](C)[C@@H](OC(C)=O)[C@@H]1C`, for which the AC50 result was “inactive”.

Take `CN(C)S(=O)(=O)c1ccc(NC(=O)COC(=O)c2ccccn2)cc1`: the AC50 entry was “inactive”.

For the compound `CCOC(=O)COc1c(OC)cc(Cl)cc1C1Nc2ccccc2C(=O)N1c1cccc(C)c1` (configuration not stated), the AC50 result is “inactive”.

Turning to `CCC(=O)[C@@]1(C)[C@H](C)C[C@@H]2[C@@H]3CCC4=CC(=O)C=C[C@@]4(C)[C@H]3[C@H](O)C[C@]21C`, the activity, negative = inhibition was 3.11% [at 25.6 µM] (inactive).

For `CCCCOC(=O)C1=C(C)Nc2ncnn2C1c1cc(OC)ccc1OC` (configuration not stated), the AC50 entry is “inactive”.

For the compound `CC(C)c1ccc(CN(C(=O)C2COc3ccccc3O2)C2CCS(=O)(=O)C2)cc1` (configuration not stated), the AC50 is 14.1 µM (active).

As for `Cc1ccc(NC(=S)N2CCN(C3CCCCC3)CC2)cc1`, the AC50 was 14.1 µM (active).

Take `Cc1ccc(C(=O)N(CN2CCCC2=O)c2ccccc2)cc1C`: the AC50 result is “inactive”.

`COC(=O)Cc1cc(=O)n2[nH]c(C)c(-c3ccccc3)c2n1`: the AC50 entry is “inactive”.
